Data taken from the supplement of paper PMC4206467.

What follows are compounds tested on Perkinsus marinus PRA240 (assay: ATP content (proliferation) relative to DMSO control; higher = more parasite growth (less inhibition)). Details: 20 µM; 4 days.
Experimental: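 Perkinsus marinus PRA240 trophozoites (2-5x10^6 cells/ml, 100 µl, 96-well) were exposed once to MMV Malaria Box compounds at 20 µM (0.1% DMSO) in triplicate. ATP content (ATPlite bioluminescence) was read at day 4 post-exposure and normalised to DMSO + cells control wells (100% activity). Compounds were identified by joining plate and well to the Malaria Box list.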

Row | SMILES | ATP content [%]
1 | c1ccc(CNc2nc(Nc3ccccc3)nc3ccccc23)cc1 | 75.4
2 | O=C(Nc1ccc(C23CC4CC(CC(c5ccccc5)(C4)C2)C3)cc1)c1cccs1 | 68.7
3 | COc1cccc(Nc2nc(N)c3ccccc3n2)c1 | 9.11
4 | O=C(Nc1ccc(CN2CCOCC2)cc1)c1ccc(-c2ccc(Br)cc2)o1 | 89.4
5 | O=C(CCl)NCCOc1ccc(Cl)cc1Cl | 99.9
6 | CCOc1cc(Cl)c(C(C)NC(=O)c2ccccc2)cc1OCC (stereo not given) | 91.1
7 | Nc1ccc(-c2nc3cc(Oc4ccc(Oc5ccc6[nH]c(-c7ccc(N)cc7)nc6c5)cc4)ccc3[nH]2)cc1 | 74.1
8 | COc1ccc(CCNC(=O)c2cc(S(=O)(=O)N3CC(C)CC(C)C3)ccc2Sc2ccc(F)cc2)cc1OC (stereo not given) | 160
9 | Cn1c(=O)c2cc(C(=O)NCCCN3CCCCCC3)sc2c2ccccc21 | 86.3
10 | FC(F)(F)c1cccc(CNC2CCN(CCc3ccccc3)CC2)c1 | 95.6
11 | CCCCNc1nc(NC(C)(C)C)nc(NC(C)(C)C)n1 | 116
12 | FC(F)(F)c1cccc(Nc2nc(-c3ccccc3)nc3ncccc23)c1 | 108
13 | CCOc1ccc(Nc2ccnc3cc(Cl)ccc23)cc1 | 55.2
14 | CCCCN(CCCC)S(=O)(=O)c1ccc(NC(=O)c2ccco2)cc1 | 43.3
15 | N=c1n(CCN2CCCCC2)c2ccccc2n1CC(O)c1cccc(Br)c1 (stereo not given) | 116
16 | COc1ccccc1CNC(=O)C1c2ccccc2C(=O)N(CC(C)C)C1c1cccs1 (stereo not given) | 111
17 | CC(C)(C)CC(C)(C)NCC(O)COc1ccc2c(c1)CCC2 (stereo not given) | 114
18 | CC(=O)c1sc(NC(=O)Nc2ccc(C)cc2C)nc1C | 68.1
19 | CCCn1c(=N)c(C(=O)NC2CCCCC2)cc2c(=O)n3cccc(C)c3nc21 | 64.4
20 | COc1ccc(C2Sc3ccccc3N=C3C2=C(O)c2ccccc23)cc1 (stereo not given) | 46.2

Row | SMILES | ATP content [%]
21 | Cc1cc(C)c2nc(N3CCC(C(=O)NCCCN4CCC(N5CCCCC5)CC4)CC3)sc2c1 | 135
22 | CCC(C)NCC(O)(c1ccc(Cl)cc1)c1ccc(Cl)cc1 (stereo not given) | 78.7
23 | Cc1cc(NC(=O)c2cccc(C(F)(F)F)c2)n(-c2nc(-c3ccc4c(c3)OCO4)cs2)n1 | 144
24 | CC(C)=CCN1CCC(C(=O)Nc2ccc(-c3nc4ccccc4[nH]3)cc2)CC1 | 81.5
25 | CC(Oc1ccc(NC(=O)c2cccs2)cc1)C(=O)c1ccc(Cl)cc1 (stereo not given) | 55.4
26 | CCN(CC)CCNc1ccnc2cc3ccccc3cc12 | 107
27 | CCOc1ccccc1CNC(=O)C1c2ccccc2C(=O)N(CC(C)C)C1c1cccs1 (stereo not given) | 78.8
28 | COc1cc2cc(C(=O)Nc3ccccc3)c(N)nc2cc1OC | 44.3
29 | CC(C)(C)c1ccc(C(=O)Nc2c3c(nn2-c2cccc(Cl)c2)CSC3)cc1 | 147
30 | COc1ccc2nc(N)nc(C)c2c1 | 88
31 | COc1ccccc1N1CCN(C(CNS(=O)(=O)c2ccc(Cl)cc2)c2cccnc2)CC1 (stereo not given) | 111
32 | COc1ccc(C=C2SC(Nc3ccccc3)=NC2=O)cc1 | 61.4
33 | Cc1ccc2c(C)nc(Nc3nc(C)cc(-c4ccccc4)n3)nc2c1 | 93
34 | CCOC(=O)c1cnc2ccc(OC)cc2c1Nc1ccc(N2CCN(C)CC2)cc1 | 106
35 | COCCN(C(=O)Cc1cccs1)C(C(=O)NCc1ccc(OC)cc1)c1ccc(C(C)C)cc1 (stereo not given) | 37.2
36 | Cc1ccc(Cn2c(N3CCC(C(=O)NCc4cccs4)CC3)nc3ccccc32)cc1 | 106
37 | Cc1ccc(-c2nc3ccccc3o2)cc1NCc1cc(Cc2ccccc2)ccc1O | 77.3
38 | O=C(NC(c1ccccc1)c1ccc2cccnc2c1O)c1ccccc1 (stereo not given) | 26.3
39 | CCOC(=O)C1=CN(C)C=C(C(=O)OCC)C1c1cc(Br)c(OCC)c(OC)c1 | 121
40 | CCCCc1ccc(NS(=O)(=O)c2cc3c4c(c2)CCN4C(=O)CC3)cc1 | 115
